Assay outcomes deposited in PubChem by National Center for Advancing Translational Sciences (NCATS).
An excerpt weighted towards active compounds, which were near 12% of everything screened.
Sm TGR block: S. mansoni TGR enzyme inhibition; Q962Y6; purified TGR, DTNB reduction, TNB absorbance 405 nm; Potency, µM (doses to about 114 µM), for inactives: at the top dose activity change, negative = inhibition, most hits filed as inhibitors; 360,000 compounds, 3% hits; AID 485364; further: on the % scale 0 is the no-effect control and ±100 the full control effect; nearly all actives have a fitted effect of over 60% in size
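First, TGR (20 nM dispensed) and NADPH were mixed with compound. Second, a 15 min room-temperature incubation followed. Third, further NADPH and then DTNB were added to start the reaction. Finally, TNB absorbance was monitored kinetically.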
Pf growth 96h: P. falciparum growth inhibition at 96 hours. 320,000 compounds, 6.9% hits. Potency, µM (doses to about 28.7 µM), for the others: at the top dose activity change, negative = inhibition, actives largely listed as inhibitors. P. falciparum luciferase reporter growth, 96 h. AID 504834; further: on the % scale 0 is the no-effect control and ±100 the full control effect
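Erythrocytes infected with luciferase-expressing P. falciparum were dispensed at 2% hematocrit and 0.05% parasitemia (final), then incubated with compounds 96 hours at 37 C in 5% CO2. Luminescence after detection reagent addition reported growth.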
Pf growth 48h: inhibits P. falciparum growth in the first generation, 48 h; P. falciparum luciferase growth in erythrocytes, 48 h; Potency, µM (series often up to 28.7 µM), inactives show top-dose activity change, negative = inhibition, hits mostly inhibitors; 310,000 compounds, 5.9% hits; AID 504832; further: on the % scale 0 is the no-effect control and ±100 the full control effect
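Cell-based growth assay: transgenic P. falciparum expressing firefly luciferase, cultured in red cells within RPMI 1640 containing 0.5% w/v Albumax, 24 mM bicarbonate and gentamycin. A drop in luciferase activity indicates inhibition.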
SARS PLpro yeast: SARS-CoV PLP inhibition in yeast; 330,000 compounds, 0.19% hits; S. cerevisiae expressing SARS-CoV PLpro, growth rescue; AID 485353; Potency, µM (doses to about 32.9 µM), for the others: at the top dose activity, positive = growth rescue, usual class: activators; calls by dose curve; further: 0% is about no effect; nearly all actives have a fitted effect of over 55% in size
Starred values were filed as active, the others as inactive; i = inactive; ? = inconclusive; . = no result given; [ ] = another dose, or the depositor's remark. Unless noted, the call rests on the fitted dose curve; in most records, active means well fitted curve in the direction sought with a large enough effect; inconclusive means small, poorly fitted or top-dose-only effect, or another doubt; inactive means no such curve, though single readings can be large; an effect the other way counts as inactive or inconclusive. Potency means the concentration at half of the fitted maximal effect.

SMILES	Sm TGR block	Pf growth 96h	Pf growth 48h	SARS PLpro yeast
c1csc(CNc2ncnc3nc[nH]c23)c1	4%	?	9%	1%
O=C1C=C(c2cccc3c2oc2ccccc23)C[C@@H](c2ccc(F)cc2)C1	-5%	-18%	2.3µM*	-2%
COc1cccc(NC(=O)Nc2nc(-c3ccc(OC)c(OC)c3)cs2)c1	10%	12µM*	?	-4%
CCCCCC(=O)NNC1CC(=O)N(c2ccccc2)C1=O (centres undefined)	-25%	60%	-12%	0%
COC(=O)C1C(=O)C2=C(CC1C)NC(C)=C(C(=O)OC1CCCCC1)C2c1ccc(N(C)C)cc1 (centres undefined)	-21%	37%	5.9µM*	-3%
Cc1cccc(NC(=S)NC2CCSc3ccccc32)c1 (centres undefined)	-1%	?	12µM*	20%
COCC(=O)Nc1cc(Cl)c(OC)cc1OC	0%	6%	12%	-8%
O=C(Nc1ccc(S(=O)(=O)N2CCCCC2)cc1)c1ccc(CN2CCc3ccccc3C2)cc1	-22%	7.4µM*	?	-3%
CCOCC(=O)Nc1ccc(-c2cn3c(C)csc3n2)cc1	4%	.	.	.
Clc1ccc(CNc2ccc(N3CCN(Cc4ccccc4)CC3)cc2)cc1	-21%	9.3µM*	-3%	-1%
CC(C)N(Cc1ccccc1)C(=O)CN1C(=O)COc2ccc(S(=O)(=O)N3CCCCCC3)cc21	4%	6%	0.83µM*	0%
CCCCN1C(=O)CC(Sc2ccccc2C(=O)O)C1=O (centres undefined)	20µM*	-20%	32%	1%
COC(=O)c1ccc(C2NC(=S)N(c3ccccc3)C(C)=C2C(=O)Nc2ccccc2OC)cc1 (centres undefined)	-2%	.	13µM*	5%
O=C(C[n+]1ccccc1)Nc1ccc(Oc2ccccc2)cc1	14%	0%	6.6µM*	0%
Cc1cccc(NCc2cc(Cl)ccc2O)n1	-23%	-14%	6.6µM*	-6%
CN(C(=O)COC(=O)c1nc(Cl)c(Cl)c(Cl)c1Cl)C1CCS(=O)(=O)C1 (centres undefined)	35µM*	51%[1.15 µM]	31%[1.15 µM]	0%
Cc1ccc(S(=O)(=O)CCC(=O)c2ccc(O)cc2O)cc1	0.45µM*	.	-13%	-29%
O=C(Nc1cccc2cccnc12)c1cccc2ccccc12	1%	1%	.	-13%
Cc1nc(SC(C)C(=O)Nc2ccccc2Cl)cc(-c2ccccc2)n1 (centres undefined)	-1%	.	.	.
Cc1ccc(C)c(N(C)C(=O)c2cc3c(=O)[nH]c4ccc(C)cc4c3s2)c1	25%	?	10µM*	-2%
CCOC(=O)C1=C(CSc2nc(CC)c(C)cc2C#N)OC(N)=C(C#N)C1c1ccc(OC)cc1 (centres undefined)	?	?	?	1%
CC(Oc1ccccc1)C(=O)Nc1ccc(S(=O)(=O)N2CCCC2)cc1 (centres undefined)	9%	23%	?	-3%
CC1CCCC(C)N1C(=O)CCN1C(=O)C2C3C=CC(C3)C2C1=O (centres undefined)	-29%	1.7µM*	27%	1%
CCOc1ccc(OCC)c(NC(=O)c2cc(S(=O)(=O)N3CCCC3)cn2C)c1	-5%	.	.	.
COc1ccc(COCC(CC(C)C)N2CCN(C(=O)c3cccc(C(F)(F)F)c3)CCC2=O)cc1 (centres undefined)	-13%	?	10µM*	1%
SMILES	Sm TGR block	Pf growth 96h	Pf growth 48h	SARS PLpro yeast
CCOc1ccc(CCNC(=O)CCc2c(C)nc3c(c(C)nn3-c3ccccc3)c2C)cc1OCC	24%	.	.	.
COc1ccc(N2CCN(C3CCCN(C(=O)CSC)C3)CC2)cc1 (centres undefined)	0%	0%	0%	-2%
CCN(CC)CCCN1C(=O)C(=O)/C(=C(/O)c2ccc(Cl)cc2)C1c1ccccn1 (centres undefined)	-5%	0%	13%	0%
CC1CCc2c(sc3nc(-c4cc5ccccc5oc4=O)nc(Cl)c23)C1 (centres undefined)	-6%	.	.	.
CCOC(=O)c1cnc2ccc(C)cc2c1NCCO	-24%	?	13µM*	4%
CN(C)CCCCOc1ccc(F)cc1	-2%	12µM*	-19%	1%
CC1=C(C(=O)Nc2ccc(C)cc2C)C(c2ccccc2)n2ncc(C(=O)Nc3ccccc3)c2N1 (centres undefined)	10%	.	.	.
COc1cc(OC)cc(C(=O)Nc2nc3ccc(S(C)(=O)=O)cc3s2)c1	-2%	118%	105%	-4%
COC(=O)c1ccccc1NC(=O)COC(=O)c1ccc(C)c(NC(=O)c2ccco2)c1	-3%	2.3µM*	2.3µM*	-4%
Cc1cccc(NS(=O)(=O)c2cccc3cccnc23)n1	-5%	1.7µM*	8%	6%
Cc1cc(C2(c3ccc(O)c(C)c3)OC(=O)c3ccccc32)ccc1O	?	1%	-28%	-2%
CC(C)(C)N1C(=O)c2ccc(C(=O)Nc3ccc(-c4nc5ccccc5[nH]4)cc3)cc2C1=O	8%	i	0.52µM*	9%
CC1(C)CC(NS(=O)(=O)c2ccc3ccccc3c2)CC(C)(C)N1	1%	?	1%	-8%
CC(C)c1ccc(NC(=O)Cc2c(C(=O)O)n(C)c3ccccc23)cc1	23%	?	.	1%
Cc1ccc(CNC(=O)c2c(O)nc3ccccn3c2=O)cc1	28%	.	.	.
COC(=O)c1sc2nc(-c3ccco3)ccc2c1N	2.8µM*	0%	0%	-10%
COc1ccc(S(=O)(=O)NCC(c2ccco2)N2CCN(c3ccccc3F)CC2)cc1OC (centres undefined)	-4%	.	.	.
CCCCN(C(=O)Cc1ccc(S(=O)(=O)N2CCOCC2)s1)c1ccccc1	-2%	12µM*	?	1%
CC(=O)Nc1ccc(NC(=O)C2CCN(C(=O)NC3CCCCC3)CC2)cc1	-15%	5.2µM*	-3%	1%
O=C(c1ccccc1)N1CCN(Cc2ccccc2)CC1	-1%	7.4µM*	14%	-12%
Cc1nnc(NC(=O)C2CCN(S(=O)(=O)c3ccc(F)c(F)c3)CC2)o1	.	.	.	6%
CC(C)OC(=O)/C(=C/c1ccc(Br)cc1)NC(=O)c1ccco1	-1%	13µM*	10%	-6%
CCN(CC)c1cc(C)nc2nc(-c3ccc(C)cc3)nn12	0%	.	.	.
CCCCN(C(=O)c1ccc(S(=O)(=O)N(C)C)cc1)c1ccccc1	12%	7%	13%	-10%
COC/C=C/C1=CC2=CC(=O)C(C)(OC(=O)C3CCCC3)C(=O)C2=CO1 (centres undefined)	3.5µM*	54%	45%	3%
CCn1cc(C(=O)NC2CCCCC2C)c(=O)c2ccc(C)nc21 (centres undefined)	4%	12µM*	1%	.
COc1ccc(/C=C/C(=O)CCC(=O)O)cc1	0%	4%	33%	1%
COc1ccc(C#Cc2c(-c3ccccc3)n(C)c3ccccc23)cc1	.	.	.	-2%
O=C(O)c1nn(-c2ccccc2C(F)(F)F)cc1O	4%	20%	?	-5%
